Where “and” joins values, the source holds several entries; their conditions need not be identical. Identical values can stand only once. Records with an inconclusive call do not appear. Calls of active or inactive are those of the source. Unless noted, the call rests on the fitted dose curve; in most records, active means well fitted curve in the direction sought with a large enough effect; inconclusive means small, poorly fitted or top-dose-only effect, or another doubt; inactive means no such curve, though single readings can be large; an effect the other way counts as inactive or inconclusive.
Assays:
[1] = Cell Viability - MRC5 (AID 434; calls by dose curve;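 further: potency means the concentration at half of the fitted maximal effect; cells exposed to compound for 40 hours at 37 °C; potency reflects cytotoxicity seen as loss of intracellular ATP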); conditions: MRC5 lung fibroblast viability, qHTS
Outline: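 AC50 values come from Hill-equation fits of intracellular ATP loss, measured by CellTiter-Glo luminescence. Normal lung fibroblasts (MRC5) had 40 hr compound treatment at 37 C, normalized between DMSO and 100 uM tamoxifen.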

[2] = Cellular Toxicity (caspase-3) HepG2 (AID 654);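 further: cells exposed to compound for 16 hours before reading; 0% = DMSO alone and 100% = caspase signal from 100 µM tamoxifen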
Outline: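 Caspase 3/7 activation is measured as a luminescence increase (aminoluciferin substrate) after 16 h compound exposure of human hepatocarcinoma HepG2 cells. AC50 values are Hill fits, scaled between DMSO baseline and 100 uM tamoxifen stimulation.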

[3] = Cellular Toxicity (caspase-3) BJ (AID 658); conditions: Potency: caspase-3 activation;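 further: cells exposed to compound for 16 hours; 0% = DMSO basal and 100% = 10 µM staurosporine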
Outline: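 Caspase-Glo 3/7 luminescence, read 1 hr after reagent at room temperature, in normal BJ fibroblasts exposed 16 hours at 37 °C. AC50 values from Hill-equation concentration-response, scaled between DMSO basal and 10 uM staurosporine as 100%.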

[4] = Cellular Toxicity (caspase-3) H-4-II-E (AID 663); conditions: Potency: caspase-3 activation;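 further: cells exposed to compound for 16 hr before readout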
Outline: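 Caspase 3/7 activation measured by luminescent aminoluciferin substrate cleavage after 16 hr compound treatment of H-4-II-E cells in complete medium. Increase normalized between DMSO (basal) and 100 uM tamoxifen (100%); Hill-equation AC50 from concentration-response.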

[5] = Cell Viability - LYMP2-015 (AID 971);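 further: 0% = DMSO only and full effect = 92 µM tetraoctylammonium bromide; nearly all actives have a fitted effect of over 55% in size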
Outline: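 Cytotoxicity readout: decrease in intracellular ATP (CellTiter-Glo luminescence) in 2500 LYMP2-015 lymphoblastoid cells/well after 24 h compound exposure at 37 C. Concentration-response data fitted with the standard Hill equation to give AC50.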

[6] = qHTS assay for small molecule antagonists of peroxisome proliferator-activated receptor delta signaling (AID 588535; active means well fitted inhibition curve with a large enough effect in the signal ratio, with a control signal flat, not every such curve was filed as active; the % refers to the signal ratio;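 on max response: cells co-treated with a PPAR-delta agonist as stimulator during compound exposure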); conditions: HEK293T PPARd-UAS-bla, beta-lactamase FRET ratio, 18 h; 460 nm channel
Outline: (§1)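 Titrations were run on PPAR-delta-UAS-bla HEK293T cells in charcoal/dextran-stripped serum, incubated 18 h at 37 C. CCF4 fluorescence (460/530 nm) after 2 h RT; Hill equation yields IC50 and maximal response.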

[7] = molecular target: Peroxisome proliferator-activated receptor delta (Homo sapiens) (UniProt Q03181); assay: as above
Outline: as §1

[8] = molecular target: Peroxisome proliferator-activated receptor gamma (Homo sapiens) (UniProt P37231); assay: qHTS assay for small molecule agonists of peroxisome proliferator-activated receptor gamma signaling (AID 588536; active means well fitted curve in the direction sought with a large enough effect in the signal ratio, with a control signal flat, not every such curve was filed as active; the % refers to the signal ratio;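 further: 0% = DMSO basal wells and 100% = rosiglitazone at 2 µM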)
Outline: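 Beta-lactamase reporter read-out: CCF4 fluorescence (ex 405, em 460/530 nm) after 2 h at RT. HEK293 GeneBLAzer cells were treated for 16 h at 37 C. Hill fits gave EC50 and efficacy versus 2 uM rosiglitazone (100%) and DMSO (0%).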

[9] = qHTS assay for small molecule activators of the nuclear factor-kappa B (NF-kB) signaling pathway (AID 651749; active means well fitted activation curve with a large enough effect in the signal ratio; the % refers to the signal ratio; further: % of control where 0% means no effect); conditions: NF-kB-bla ME-180 cells, beta-lactamase FRET ratio, 16 h; stronger effect = higher value
Outline: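 Activation measured after 16 hr compound treatment at 37C, 5% CO2, of 2,000 ME-180 cells/well stably expressing an NF-kB response element–driven beta-lactamase reporter, via FRET-disruption fluorescence.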

[10] = molecular target: Nuclear receptor ROR-gamma (Homo sapiens) (UniProt P51449); assay: qHTS assay for small molecule antagonists of the retinoid-related orphan receptor gamma (ROR-gamma) signaling pathway (AID 651802); further: nearly all actives have a fitted effect of over 60% in size; further: potency means the concentration at half of the fitted maximal effect
Outline: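 Luminescence (One-Glo, 30 min RT) measured 16 h after compound addition and doxycycline induction at 37C. Reporter: RORE-luciferase under TET-inducible ROR-gamma in CHO cells.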

[11] = qHTS assay for small molecule antagonists of the retinoid-related orphan receptor gamma (ROR-gamma) signaling pathway - cell viability counter screen (AID 720652; active means well fitted curve in the direction sought with a large enough effect in the repeat runs; an effect the other way counts as inactive or inconclusive;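 further: CHO reporter cells with doxycycline-induced ROR-gamma expression; compound exposure lasted 16 hr before ATP read; on the % scale 0 is the no-effect control and ±100 the full control effect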)
Outline: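 Cytotoxicity counter screen: intracellular ATP (CellTiter-Glo luminescence) measured in the doxycycline-induced CHO RORE-luciferase reporter line after 16 hr compound exposure at 37 C, 5% CO2.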

[12] = qHTS assay for small molecule agonists of the antioxidant response element (ARE) signaling pathway measured by Nrf2-dependant transcriptional activity - cell viability counter screen (AID 720653; active means well fitted curve in the direction sought with a large enough effect in the repeat runs; an effect the other way counts as inactive or inconclusive; further: on the % scale 0 is the no-effect control and ±100 the full control effect); conditions: ARE-bla HepG2 viability, CellTiter-Glo ATP luminescence, 16 h; max response: stronger effect = lower value
Outline: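 Cytotoxicity counter screen: intracellular ATP quantified by CellTiter-Glo luminescence in the same ARE-bla HepG2 plates, after 16 h compound exposure and a 2 h beta-lactamase substrate step.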

[13] = qHTS assay for small molecule activators of the human pregnane X receptor (PXR) signaling pathway (AID 720659; call rule not given here; further: 0% is about no effect)
[14] = Cell Viability - NIH 3T3 (AID 541); conditions: NIH 3T3 cell viability, qHTS; activity change, negative = cytotoxicity: at 92.2 µM (top of the series);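 further: cells exposed to compound for 40 hours; nearly all actives have a fitted effect of over 25% in size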; further: potency means the concentration at half of the fitted maximal effect;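 on activity change, negative = cytotoxicity: plate controls were DMSO alone for no effect and tamoxifen positive control for full effect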
Outline: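 Intracellular ATP (CellTiter-Glo luminescence, 20 min at room temperature) measured after 40 hr compound exposure at 37 °C of 1000 NIH 3T3 mouse fibroblasts/well in complete medium; AC50 derived by Hill-equation modelling of qHTS concentration-response curves.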

[15] = Cellular Toxicity (caspase-3) Hek293 (AID 664); conditions: HEK293 caspase-3 activation, DMSO = 0%, 100 µM tamoxifen = 100%; at 92.2 µM (top of the series);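 further: cells exposed to compound for 16 h at 37 °C before readout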
Outline: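 Concentration-response qHTS: caspase 3/7 activation measured by luminescent aminoluciferin substrate cleavage after 16 h compound exposure of Hek 293 cells. AC50 from Hill equation, with DMSO as basal and 100 uM tamoxifen as 100%.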

[16] = molecular target: Cytochrome P450 3A4 (Homo sapiens) (UniProt P08684); assay: qHTS Assay for Inhibitors and Substrates of Cytochrome P450 3A4 (AID 884); further: nearly all actives have a fitted effect of over 50% in size; further: potency means the concentration at half of the fitted maximal effect
Outline: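 Luminescent readout of luciferin produced by CYP3A4 (20 nM) dealkylation of Luciferin-PPXE, 25 uM (its KM). NADPH-driven reaction ran 60 min at RT after 10 min compound preincubation; data scaled to 57 uM ketoconazole as 100% inhibition.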

[17] = molecular target: Estrogen receptor (Homo sapiens) (UniProt P03372); assay: qHTS assay for small molecule antagonists of estrogen receptor alpha signaling (AID 588513; active means well fitted curve in the direction sought with a large enough effect in the signal ratio, with a control signal flat, not every such curve was filed as active; the % refers to the signal ratio; further: on the % scale 0 is the no-effect control and ±100 the full control effect)
Outline: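 ER-alpha-UAS-bla GripTite HEK 293 cells in 2% charcoal/dextran-treated FBS medium; compounds titrated (1:2, duplicate), then stimulated with 0.5 nM 17-beta-estradiol for 18 h at 37C. CCF4 beta-lactamase fluorescence; Hill-fit IC50 and efficacy.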

[18] = qHTS assay for cell viability of HEK293 cells (AID 743288); conditions: ATP luminescence (CellTiter-Glo), 18 h; max response: stronger effect = lower value; further: nearly all actives have a fitted effect of over 50% in size; further: potency means the concentration at half of the fitted maximal effect; on max response: on the % scale 0 is the no-effect control and ±100 the full control effect
Outline: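 Steps: plate 2,000 parental HEK293 cells per well; incubate ≥5 h, 37 C; add compounds in DMSO; incubate 18 h, 37 C; add CellTiter-Glo; wait 30 min at room temperature; read luminescence.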

[19] = qHTS assay for small molecule agonists of the antioxidant response element (ARE) signaling pathway (AID 651741; active means well fitted activation curve with a large enough effect in the signal ratio; the % refers to the signal ratio; further: potency means the concentration at half of the fitted maximal effect; on activation: % of control where 0% means no effect)
Outline: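 Beta-lactamase reporter under ARE control in HepG2 cells, 2,000 per well, was induced by 16 h compound treatment at 37 C. Read-out was fluorescence from LiveBLAzer B/G FRET substrate after 2 h at room temperature.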

[20] = MultiTox-Fluor Cytotoxicity Assay - LYMP1-003 - Live Cells (AID 962);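 further: cells exposed to compound for 16 hours at 37 °C; 0% = DMSO only and full loss = 92 µM tetraoctylammonium bromide; cytotoxic hits lower the live-cell protease signal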
Outline: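 Live-cell protease activity (GF-AFC substrate, 405/510 nm, 60 min at room temperature) after 16 h, 37 C compound exposure of human lymphoblastoid LYMP1-003 cells; concentration-response fitted to the Hill equation for AC50.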

Sequence of Peroxisome proliferator-activated receptor gamma (Homo sapiens) (P37231 whole entry, looked up): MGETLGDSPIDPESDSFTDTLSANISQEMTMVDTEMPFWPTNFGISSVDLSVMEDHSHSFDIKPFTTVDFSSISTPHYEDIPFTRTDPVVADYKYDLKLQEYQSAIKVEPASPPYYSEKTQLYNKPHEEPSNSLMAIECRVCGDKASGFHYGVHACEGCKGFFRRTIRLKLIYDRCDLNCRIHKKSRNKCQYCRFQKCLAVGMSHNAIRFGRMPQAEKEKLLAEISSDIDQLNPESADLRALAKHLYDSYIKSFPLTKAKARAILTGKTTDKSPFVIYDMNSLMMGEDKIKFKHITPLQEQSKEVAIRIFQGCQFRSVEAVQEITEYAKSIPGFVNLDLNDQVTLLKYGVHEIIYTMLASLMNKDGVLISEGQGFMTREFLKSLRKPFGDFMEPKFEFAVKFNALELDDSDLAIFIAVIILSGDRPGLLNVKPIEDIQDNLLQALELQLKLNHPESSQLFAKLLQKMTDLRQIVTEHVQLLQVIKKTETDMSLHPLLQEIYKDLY
Sequence of Nuclear receptor ROR-gamma (Homo sapiens) (P51449 whole entry, looked up): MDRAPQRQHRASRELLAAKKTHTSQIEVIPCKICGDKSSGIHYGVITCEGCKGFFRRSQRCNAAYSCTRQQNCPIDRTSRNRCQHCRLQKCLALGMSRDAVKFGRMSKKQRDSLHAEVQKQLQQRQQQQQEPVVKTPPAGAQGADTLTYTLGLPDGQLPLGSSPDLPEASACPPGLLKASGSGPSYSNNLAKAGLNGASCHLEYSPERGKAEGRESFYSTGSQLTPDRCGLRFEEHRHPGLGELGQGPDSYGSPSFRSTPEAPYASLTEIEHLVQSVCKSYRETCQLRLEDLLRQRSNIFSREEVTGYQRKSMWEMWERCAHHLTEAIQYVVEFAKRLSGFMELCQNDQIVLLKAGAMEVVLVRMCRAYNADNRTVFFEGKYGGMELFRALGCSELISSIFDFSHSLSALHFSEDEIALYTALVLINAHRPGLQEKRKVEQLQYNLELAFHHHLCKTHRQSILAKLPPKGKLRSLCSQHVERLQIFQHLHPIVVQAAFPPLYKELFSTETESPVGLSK
Sequence of Peroxisome proliferator-activated receptor delta (Homo sapiens) (Q03181 whole entry, looked up): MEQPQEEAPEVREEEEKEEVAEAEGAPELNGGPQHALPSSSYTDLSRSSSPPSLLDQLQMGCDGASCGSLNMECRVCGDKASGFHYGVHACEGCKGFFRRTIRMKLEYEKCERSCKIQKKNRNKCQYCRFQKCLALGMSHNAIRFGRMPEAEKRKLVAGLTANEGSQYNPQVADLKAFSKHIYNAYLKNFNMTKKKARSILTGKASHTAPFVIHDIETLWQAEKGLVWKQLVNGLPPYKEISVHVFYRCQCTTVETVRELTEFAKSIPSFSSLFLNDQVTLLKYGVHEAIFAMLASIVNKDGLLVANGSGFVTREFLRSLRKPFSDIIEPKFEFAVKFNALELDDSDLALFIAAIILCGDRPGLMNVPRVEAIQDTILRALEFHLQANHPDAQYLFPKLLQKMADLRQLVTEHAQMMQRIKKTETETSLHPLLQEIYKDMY
Sequence of Cytochrome P450 3A4 (Homo sapiens) (P08684 whole entry, looked up): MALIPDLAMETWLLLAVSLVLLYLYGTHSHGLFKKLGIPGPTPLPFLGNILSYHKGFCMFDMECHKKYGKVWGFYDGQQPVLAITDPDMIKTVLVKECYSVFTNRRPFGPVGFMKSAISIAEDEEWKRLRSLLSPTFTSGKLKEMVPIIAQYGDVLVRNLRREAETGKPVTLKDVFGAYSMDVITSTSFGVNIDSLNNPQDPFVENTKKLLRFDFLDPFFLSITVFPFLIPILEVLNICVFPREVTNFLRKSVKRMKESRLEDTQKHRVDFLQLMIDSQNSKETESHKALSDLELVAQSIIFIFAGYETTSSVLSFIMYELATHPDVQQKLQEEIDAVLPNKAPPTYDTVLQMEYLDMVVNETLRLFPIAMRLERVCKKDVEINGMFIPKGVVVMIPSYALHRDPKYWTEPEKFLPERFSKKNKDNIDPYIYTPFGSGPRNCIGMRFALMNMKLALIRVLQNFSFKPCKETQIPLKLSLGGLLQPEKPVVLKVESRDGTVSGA
Sequence of Estrogen receptor (Homo sapiens) (P03372 whole entry, looked up): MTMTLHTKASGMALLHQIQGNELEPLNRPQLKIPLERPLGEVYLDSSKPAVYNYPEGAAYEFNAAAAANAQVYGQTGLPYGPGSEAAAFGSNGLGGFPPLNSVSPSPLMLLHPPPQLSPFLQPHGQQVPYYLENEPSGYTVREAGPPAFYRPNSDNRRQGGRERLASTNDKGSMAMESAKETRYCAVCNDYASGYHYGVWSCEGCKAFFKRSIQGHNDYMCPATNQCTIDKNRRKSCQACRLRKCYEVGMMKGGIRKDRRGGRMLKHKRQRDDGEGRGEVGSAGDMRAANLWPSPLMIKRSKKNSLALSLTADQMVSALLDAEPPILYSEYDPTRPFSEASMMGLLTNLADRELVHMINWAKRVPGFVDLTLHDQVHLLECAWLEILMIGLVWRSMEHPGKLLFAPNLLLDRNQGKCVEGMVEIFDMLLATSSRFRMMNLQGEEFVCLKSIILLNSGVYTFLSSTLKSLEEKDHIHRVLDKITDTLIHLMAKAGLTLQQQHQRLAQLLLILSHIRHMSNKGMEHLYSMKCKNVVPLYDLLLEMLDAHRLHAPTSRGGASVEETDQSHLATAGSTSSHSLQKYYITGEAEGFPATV

CCCCC(CC)COP(=O)(OCC(CC)CCCC)OCC(CC)CCCC (stereo not given)
38.7%: max response [6]
inactive: Potency [1] > 92 µM | Potency [2] | Potency [3] | Potency [4] | Potency [5] | outcome [7] | outcome [8] | activation [9] -0.649% | Potency [10] | Potency [11] | max response [12] -10.8% | outcome [13]

CC(C)(C)C(=O)C1C(=O)c2ccccc2C1=O
active: Potency [14] 12.6 µM
inactive: Potency [3] | Potency [4] | caspase-3 activation [15] -1.93% | Potency [16] | outcome [17] | activation [9] 1.49% | max response [18] -22.9%

C/C=C1/C(=O)C[C@H]2[C@@H]3CCC4=CC(=O)CC[C@]4(C)[C@H]3CC[C@]12C
inactive: Potency [2] | Potency [3] | Potency [4] | Potency [16] | max response [12] -1.31%
active: activity change, negative = cytotoxicity [14] -151% | Potency [19] 3.76 µM | Potency [10] 47.3 µM

Cc1c(C(=O)O)c(O)cc2c1C(=O)c1c(O)c([C@H]3O[C@H](CO)[C@@H](O)[C@H](O)[C@H]3O)c(O)c(O)c1C2=O
inactive: Potency [2] | Potency [3] | Potency [4] | caspase-3 activation [15] -3.17% | outcome [17] | outcome [7] | outcome [8] | Potency [19] | outcome [13]
active: activity change, negative = cytotoxicity [14] -80.4% | Potency [10] 26.6 µM
28.9%: max response [6]

CCN(CC)c1ccc(N)cc1
inactive: Potency [2] | Potency [3] | Potency [4] | caspase-3 activation [15] 18.6% | Potency [20] | activation [9] 0.867% | Potency [11]
active: activity change, negative = cytotoxicity [14] -96.6% | Potency [19] 37.6 µM | Potency [10] 37.6 µM

O=Nc1ccc(Nc2ccccc2)cc1
inactive: Potency [3] | activation [9] -1.21% and -2.86% | max response [12] -2.32% and -16.8%
active: Potency [14] 31.6 µM | Potency [18] 39.8 µM and 20 µM

Nc1ccc(N)c(Cl)c1
-6.58%: max response [6]
active: Potency [14] 31.6 µM | Potency [16] 10 µM | Potency [19] 23.7 µM
inactive: Potency [2] | Potency [4] | caspase-3 activation [15] 4.53% | outcome [7] | Potency [10] | Potency [11] | max response [12] 24% | max response [18] -4.85% | outcome [13]

S=C(NC1CCCCC1)NC1CCCCC1
-15.4%: max response [6]
inactive: Potency [3] | Potency [4] | Potency [20] | Potency [5] | outcome [17] | outcome [7] | outcome [8] | activation [9] -0.887% | Potency [10] | Potency [11] | max response [12] -8.66% | max response [18] -15.2%
active: Potency [19] 66.8 µM

c1ccc(Nc2cccc3ccccc23)cc1
inactive: activity change, negative = cytotoxicity [14] -22.5% | Potency [4] | Potency [20] | Potency [5] | outcome [7] | Potency [10] | max response [12] -11.3% and -26.9%
27.2% and -10.4%: max response [6]

Cc1cc(=O)oc2cc(O)cc(O)c12
active: Potency [16] 6.31 µM | Potency [19] 13.3 µM
inactive: Potency [1] > 92 µM | Potency [2] | caspase-3 activation [15] -0.488% | Potency [20] | Potency [5] | outcome [17] | outcome [8] | Potency [10] | Potency [11] | max response [18] -8.02% | outcome [13]

Cc1cccnc1
inactive: activity change, negative = cytotoxicity [14] -24.9% | Potency [2] | Potency [3] | Potency [16] | Potency [20] | Potency [5] | outcome [8] | Potency [19] | activation [9] -0.701% | Potency [10] | Potency [11] | max response [18] -8.35% | outcome [13]

O=C1c2ccccc2C(=O)C1(O)O
inactive: Potency [3] | Potency [16] | Potency [20] | outcome [17] | activation [9] -0.508% | outcome [13]
active: Potency [19] 66.8 µM

C=CC(C)(O)CCCC(C)CCCC(C)CCCC(C)C (stereo not given)
4.15%: max response [6]
inactive: activity change, negative = cytotoxicity [14] -10.5% | Potency [2] | Potency [3] | Potency [5] | outcome [17] | outcome [7] | outcome [8] | Potency [19] | activation [9] -0.414% | outcome [13]

CCCCCCCC/C=C\CCCCCCCC(=O)N(CCO)CCO
inactive: Potency [1] > 92 µM | Potency [2] | Potency [3] | Potency [5] | outcome [7] | activation [9] 3.7% | Potency [11] | max response [12] -24.9%
92.2%: max response [6]

C[Si](C)(C)Cl
inactive: Potency [1] > 92 µM | activity change, negative = cytotoxicity [14] -21.3% | Potency [3] | Potency [4] | caspase-3 activation [15] 1.84% | Potency [16] | Potency [20] | Potency [5] | outcome [17] | activation [9] 1.18% | Potency [10] | Potency [11] | max response [12] -8.15% | max response [18] -4.36% | outcome [13]

OC1CCCCC1
inactive: activity change, negative = cytotoxicity [14] -12.6% | Potency [2] | Potency [3] | Potency [4] | Potency [16] | Potency [5] | outcome [17] | outcome [7] | outcome [8] | Potency [19] | Potency [10] | Potency [11] | max response [12] 16.5% | outcome [13]
23.6%: max response [6]

O=[N+]([O-])c1cc(N(CCO)CCO)ccc1NCCO
active: Potency [18] 44.7 µM
25% and 8.06%: max response [6]
inactive: Potency [1] 67.7 µM | Potency [2] | Potency [3] | caspase-3 activation [15] -3.81% | Potency [16] | Potency [5] | outcome [17] | outcome [7] | Potency [19] | activation [9] -0.608% and 1.27% | Potency [10] | Potency [11] | outcome [13]

Oc1cc(Cl)cc(Cl)c1Cl
inactive: activity change, negative = cytotoxicity [14] -14.4% | Potency [3] | caspase-3 activation [15] -0.269% | Potency [16] | Potency [20] | Potency [5] | outcome [17] | Potency [11] | max response [12] -7.11% | max response [18] -4.35% | outcome [13]

Source: PubChem BioAssay (NCATS)
